# Experimental data as given in PubChem BioAssay (NCI).
# This is part of a sample that, as a whole, favours compounds with a hit. Of some 83,000 tested, about 20% had one in any assay.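 Interpretation: 100, growth as untreated; towards 0, rising growth inhibition; 0, no net growth; 0 to -100, cell death. Compounds scoring below 10 were considered active.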 Values without a mark were called inactive. Activity calls are given as the source filed them.
# Key:
# Assay in all cases: NCI-60 one-dose screen, 48 h (100 = growth as untreated, 0 = no growth, -100 = all killed)
# Conditions in all cases: 10 µM
# [1] = tested on: NCI-H23 lung
# [2] = tested on: NCI-H226 lung
# [3] = tested on: NCI-H322M lung
# [4] = tested on: HOP-62 NSCLC
# [5] = tested on: NCI-H460 lung
# [6] = tested on: NCI-H522 lung
# [7] = tested on: A549/ATCC NSCLC
# [8] = tested on: 786-0 renal
# [9] = tested on: COLO 205 colon
# [10] = tested on: DU-145 prostate
# [11] = tested on: K-562 leukemia
# [12] = tested on: MDA-MB-231 breast
# [13] = tested on: RXF 393 renal
# [14] = tested on: SF-268 CNS
# [15] = tested on: SF-295 CNS
# [16] = tested on: SF-539 CNS
# [17] = tested on: UACC-257 melanoma
# [18] = tested on: M14 melanoma
# [19] = tested on: HCT-15 colon
# [20] = tested on: MALME-3M melanoma
Structure (SMILES),growth [1],growth [2],growth [3] [%],growth [4],growth [5],growth [6],growth [7],growth [8],growth [9],growth [10],growth [11],growth [12],growth [13],growth [14],growth [15],growth [16],growth [17],growth [18],growth [19],growth [20] [%]
O=C1OCC2=C1C(c1cccc(Cl)c1)c1cc3c(cc1N2CCO)OCO3 (configuration not stated),31.7%,23.4%,42.8,31.4%,7.53% (active),-19.7% (active),27.6%,35.7%,-6.41% (active),11%,15.4%,31.7%,6.21% (active),46.5%,-4.59% (active),-9.08% (active),61%,11%,18.5%,
O=C(NN1C(=O)CSC1c1ccc(Cl)cc1)c1cccnc1 (configuration not stated),86.8%,249%,98.9,93.7%,103%,87.1%,113%,92%,110%,52.2%,,156%,,97%,78.3%,105%,112%,84.1%,119%,88.8
CC(C)(C)NC/C(=C\c1ccccc1)C(=O)c1ccccc1,12.4%,49.1%,63.3,26.5%,8.72% (active),-92.5% (active),30.1%,-41.6% (active),-74.1% (active),21.8%,6.24% (active),-23% (active),-66.4% (active),7.36% (active),85.9%,-46.2% (active),-8.37% (active),-30.6% (active),-52.1% (active),
O=C(CNC(=O)OCc1ccccc1)NCC(=O)Oc1ccc([N+](=O)[O-])cc1,102%,99%,107,107%,101%,89.6%,23.6%,103%,99.2%,111%,117%,106%,117%,108%,103%,104%,,89.5%,105%,
C[N+](C)(C)c1ncnc2nc[nH]c12,93.8%,99.1%,67,98%,104%,97.1%,108%,89.8%,104%,116%,73.3%,111%,,102%,87.8%,97.6%,91.5%,93.8%,94.2%,
COc1ccc2c(c1)N(CCO)C1=C(C(=O)OC1)C2c1cc(OC)c(OC)c(OC)c1 (configuration not stated),17.4%,2.05% (active),17,25.6%,0.781% (active),-36.1% (active),13.1%,25.3%,-65.4% (active),-30.8% (active),15%,-24.4% (active),55.5%,23.9%,-20.6% (active),-6.38% (active),47.4%,11.2%,5.29% (active),
CC(=O)c1cc(Br)ccc1O,105%,101%,127,118%,105%,87.4%,107%,104%,121%,114%,103%,108%,109%,112%,95.3%,97.1%,113%,104%,101%,
COc1cc([C@@H]2c3cc4c(cc3C(Br)[C@H]3COC(=O)[C@H]23)OCO4)cc(OC)c1OC (some centres not stated),4.09% (active),97.8%,42.2,-13% (active),-50.8% (active),-46.5% (active),-24% (active),9.16% (active),-88.4% (active),-82.4% (active),,-5.49% (active),,-29.9% (active),-15.4% (active),-44.5% (active),16.2%,-8.65% (active),-3.53% (active),31.5
O=[N+]([O-])c1cccc(N=Cc2ccc3c(c2)OCO3)c1,104%,104%,112,109%,120%,89.8%,101%,106%,120%,119%,100%,130%,118%,114%,102%,115%,102%,97.7%,122%,
